Laboratory results from publication PMC4336329 (PLoS ONE, 2015).
Out of some 310,000 compounds screened, about 14,000 (4.5%) showed an effect of 50% or more. The effect is printed as a negative number. This is one part of a sample in which strong results are shown more often than they occur.

Each compound was assayed against human ether-à-go-go-related gene (hERG) potassium channel (human, UniProt Q12809) (assay: primary screen, population patch clamp on CHO cells stably expressing hERG; higher = less effect of the substance).
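Note: peak tail current of the secondary pulse compared with the same well before compound.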

Chain of human ether-à-go-go-related gene (hERG) potassium channel (Q12809 whole entry, looked up): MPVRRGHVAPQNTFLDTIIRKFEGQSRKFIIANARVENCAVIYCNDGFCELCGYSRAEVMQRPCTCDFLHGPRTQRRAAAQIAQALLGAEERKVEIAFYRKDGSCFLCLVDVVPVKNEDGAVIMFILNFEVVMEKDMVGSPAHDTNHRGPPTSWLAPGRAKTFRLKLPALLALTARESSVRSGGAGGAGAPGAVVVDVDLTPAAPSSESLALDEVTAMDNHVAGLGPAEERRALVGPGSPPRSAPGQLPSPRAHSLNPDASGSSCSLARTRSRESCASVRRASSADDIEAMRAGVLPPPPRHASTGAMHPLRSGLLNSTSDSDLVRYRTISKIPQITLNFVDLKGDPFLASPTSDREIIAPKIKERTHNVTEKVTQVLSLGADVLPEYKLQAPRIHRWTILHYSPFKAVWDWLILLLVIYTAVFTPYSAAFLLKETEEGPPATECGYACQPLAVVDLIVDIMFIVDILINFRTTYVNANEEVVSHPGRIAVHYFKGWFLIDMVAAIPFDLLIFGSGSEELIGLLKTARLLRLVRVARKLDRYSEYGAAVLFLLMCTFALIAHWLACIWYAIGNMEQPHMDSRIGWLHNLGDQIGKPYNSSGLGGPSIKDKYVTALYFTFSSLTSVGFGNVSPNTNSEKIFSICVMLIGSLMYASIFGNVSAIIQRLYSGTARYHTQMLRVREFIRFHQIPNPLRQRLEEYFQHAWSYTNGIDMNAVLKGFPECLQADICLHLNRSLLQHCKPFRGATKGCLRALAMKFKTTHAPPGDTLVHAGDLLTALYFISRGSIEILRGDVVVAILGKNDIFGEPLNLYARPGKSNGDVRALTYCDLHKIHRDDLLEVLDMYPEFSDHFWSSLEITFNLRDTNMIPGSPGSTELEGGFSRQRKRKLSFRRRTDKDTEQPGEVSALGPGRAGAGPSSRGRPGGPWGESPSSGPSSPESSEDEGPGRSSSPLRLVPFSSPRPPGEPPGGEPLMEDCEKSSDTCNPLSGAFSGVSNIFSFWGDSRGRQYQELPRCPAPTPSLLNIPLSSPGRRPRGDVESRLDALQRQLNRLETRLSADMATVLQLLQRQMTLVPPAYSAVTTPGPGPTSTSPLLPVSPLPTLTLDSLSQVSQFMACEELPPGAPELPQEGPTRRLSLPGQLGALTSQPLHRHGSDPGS

Compared with CC(=O)Nc1ccc(Sc2ncccc2C(=O)Nc2cc(Cl)cc(Cl)c2)cn1, O=C(Nc1ccc(S(=O)(=O)Nc2ncccn2)cc1)c1ccccc1NS(=O)(=O)c1ccc(F)cc1 is lower in “hERG current change (%, negative = inhibition) at 10uM” value: 26.7% for the first, 9.91% for the second.

First: CN(C)/C=C(\C#N)C(=O)N/N=C/c1ccc(F)cc1
Second: Cc1c(-c2ccc(/C=N/NC(=O)C(=O)Nc3ccccc3F)o2)cccc1[N+](=O)[O-]
The “hERG current change (%, negative = inhibition) at 10uM” value of the first is lower: -10.1% for the first, 21.1% for the second.

First: C=CCN(CC=C)C(=O)C[n+]1ccc(C(N)=O)cc1.[Cl-]
Second: C=CCN(CC=C)CCCOc1ccc(C)cc1OC.O=C(O)C(=O)O
The “hERG current change (%, negative = inhibition) at 10uM” value of the first is higher: -0.0573% for the first, -45.1% for the second.

Compared with O=C(CSc1ccc2nnc(-c3ccccn3)n2n1)Nc1ccc2c(c1)OCCO2, O=C(CSc1ccc2nnc(-c3ccccn3)n2n1)Nc1ccc2c(c1)OCO2 is higher in “hERG current change (%, negative = inhibition) at 10uM” value: -40.6% for the first, -33.7% for the second.

First: O=C(CSc1ccccn1)NCc1ccc2c(c1)OCO2
Second: O=C(CSc1ccc2nnc(-c3ccccn3)n2n1)NCc1ccc2c(c1)OCO2
The “hERG current change (%, negative = inhibition) at 10uM” value of the first is higher: 3.5% for the first, -74.4% for the second.

Compared with O=C(CSc1ccc2nnc(-c3ccncc3)n2n1)Nc1ccc2c(c1)OCO2, O=C(CSc1ccc2nnc(-c3cccnc3)n2n1)NCc1ccc2c(c1)OCO2 is lower in “hERG current change (%, negative = inhibition) at 10uM” value: 7.8% for the first, -53.3% for the second.

Compared with O=C(CSc1ccc2nnc(-c3cccnc3)n2n1)NCc1ccco1, O=C(CSc1ccc2nnc(-c3cccnc3)n2n1)NCC1CCCO1 (stereo not drawn) is higher in “hERG current change (%, negative = inhibition) at 10uM” value: -44.3% for the first, -9.66% for the second.

Going from O=C(CSc1ccc2nnc(-c3ccccc3)n2n1)NCc1ccc2c(c1)OCO2 to COc1ccc(C)cc1NC(=O)C(Sc1nnc2ccccn12)c1ccccc1 (stereo not drawn), the “hERG current change (%, negative = inhibition) at 10uM” value rises from -80.3% to -67.7%.

First: O=C(O)CC1c2ccccc2CCN1S(=O)(=O)c1ccccc1 (stereo not drawn)
Second: CCOc1ccccc1OCC(=O)Nc1cc(S(=O)(=O)N2CCCCC2)ccc1OC
The “hERG current change (%, negative = inhibition) at 10uM” value of the first is higher: -1.51% for the first, -16% for the second.

Compared with COc1ccc(N2C(=O)CN=C2Nc2nc(C)cc(C)n2)cc1OC, COc1ccc(NC2CCCN(C(=O)c3cccc(C)n3)C2)cc1OC (stereo not drawn) is higher in “hERG current change (%, negative = inhibition) at 10uM” value: -4.68% for the first, 18.5% for the second.

First: Cc1cccc(NC(=S)NCc2ccc3c(c2)cc(C)n3C)c1C
Second: CCOc1ccc(CCNC(=O)CSCC(=O)Nc2cccc(C)c2)cc1OCC
The “hERG current change (%, negative = inhibition) at 10uM” value of the first is lower: -9.2% for the first, -8.35% for the second.

Going from CC(=O)c1ccc(NC(=O)CSc2nc(N3CCOCC3)nc(N3CCOCC3)n2)cc1 to CCC(=O)c1ccc(OCC(=O)Nc2cc(S(=O)(=O)N3CCCCC3)ccc2N2CCN(CC)CC2)cc1, the “hERG current change (%, negative = inhibition) at 10uM” value falls from -7.67% to -84.3%.

Going from Cc1ccc(NS(=O)(=O)c2c(C)nc3sccn3c2=O)c(C)c1 to CC(C)NS(=O)(=O)c1cc(F)ccc1CN1C(=O)c2cccnc2C1=O, the “hERG current change (%, negative = inhibition) at 10uM” value rises from -15.2% to 10.5%.

First: CC1(C)N=C(c2ccccc2)[C@@H]2C(c3ccc([N+](=O)[O-])cc3)N21 (stereo partly drawn)
Second: COc1ccc(C)cc1NC(=O)C(Sc1nncn1C)c1ccccc1 (stereo not drawn)
The “hERG current change (%, negative = inhibition) at 10uM” value of the first is lower: -31.6% for the first, -3.91% for the second.

Going from CC12CCC(C(=O)Nc3nc4ccc(Br)cc4s3)(OC1=O)C2(C)C (stereo not drawn) to CCc1cc2c(=O)n(-c3ccccc3)cnc2s1, the “hERG current change (%, negative = inhibition) at 10uM” value rises from -2.78% to 5.13%.

Going from COc1cc2c(cc1OC)C(C)N(CCN1C(=O)c3ccccc3C1=O)CC2 (stereo not drawn) to COc1cc2c(cc1OC)C(C)N(Cc1ccc3c(c1)OCO3)CC2 (stereo not drawn), the “hERG current change (%, negative = inhibition) at 10uM” value falls from 17.5% to -3.76%.

Compared with COc1cc2c(cc1OC)CN(CC(O)c1ccccc1)CC2 (stereo not drawn), COc1cc2c(cc1OC)CN(CC(=O)Nc1ccc(Cl)cc1Cl)CC2 is lower in “hERG current change (%, negative = inhibition) at 10uM” value: 14.4% for the first, -11.7% for the second.

First: COc1cc2c(cc1OC)C(C)N(CCc1ccc(Cl)cc1)CC2.O=C(O)/C=C\C(=O)O (stereo not drawn)
Second: COc1cc2c(cc1OC)CN(CCC(C)c1ccc(Cl)cc1)CC2.O=C(O)/C=C\C(=O)O (stereo not drawn)
The “hERG current change (%, negative = inhibition) at 10uM” value of the first is higher: -70.2% for the first, -72.1% for the second.

Going from Br.COc1cccc(C(=O)CSc2nccn2C)c1 to COc1ccc(-n2c(=S)[nH]c3ncccc3c2=O)cc1, the “hERG current change (%, negative = inhibition) at 10uM” value falls from 24.2% to 7.98%.

Going from COc1ccc(Cl)cc1NC(=O)CSc1nnc(-c2ccncc2)n1CC1CCCO1 (stereo not drawn) to COc1ccc(NC(=O)C(Sc2nnc3ccccn23)c2ccccc2)cc1Cl (stereo not drawn), the “hERG current change (%, negative = inhibition) at 10uM” value rises from -28.2% to -1.62%.

Going from C=CCn1c(N2CCN(c3ccc(OC)cc3)CC2)nc2c1c(=O)[nH]c(=O)n2C to COc1cccc(N2CCN(C(=O)c3cc4c(OC)c(OC)c(OC)cc4[nH]3)CC2)c1, the “hERG current change (%, negative = inhibition) at 10uM” value rises from -24.6% to 9.11%.

First: COc1cccc(N2C(=O)C3CCCN3C2c2ccc(F)cc2)c1 (stereo not drawn)
Second: COc1ccc(CN(C)C(=O)c2ccc(NS(=O)(=O)c3ccc(F)cc3)cc2)c(OC)c1
The “hERG current change (%, negative = inhibition) at 10uM” value of the first is higher: 6.88% for the first, 3.52% for the second.

Compared with CCOc1nc2cnccc2n(CC(=O)Nc2ccccc2F)c1=O, CC(OC(=O)Cc1n[nH]c(=O)c2ccccc12)C(=O)Nc1ccc(F)cc1Cl (stereo not drawn) is lower in “hERG current change (%, negative = inhibition) at 10uM” value: 26.4% for the first, 2.32% for the second.

Compared with C=CCN(CC=C)CCCOc1ccccc1C(=O)OC.O=C(O)C(=O)O, COC(=O)c1ccccc1OCCCN(C)C.O=C(O)C(=O)O is higher in “hERG current change (%, negative = inhibition) at 10uM” value: -72.4% for the first, -17.4% for the second.

Compared with C/C(N)=C(/C#N)C(=O)CSc1cc(C)c2cc(C)cc(C)c2n1, CCCC1=C(C(=O)OCC)C(c2c(C)nn(-c3ccccc3)c2Cl)C(C#N)=C(N)O1 (stereo not drawn) is lower in “hERG current change (%, negative = inhibition) at 10uM” value: 2.54% for the first, -16.1% for the second.

Going from COC(=O)c1ccc(OC(=O)C2CSC3(C)CCC(=O)N23)cc1 (stereo not drawn) to CCC(=O)c1ccc(OCC(=O)Nc2cc(S(=O)(=O)N3CCCCC3)ccc2OC)cc1, the “hERG current change (%, negative = inhibition) at 10uM” value falls from -1.4% to -19.8%.

First: O=C(NC1CCCCC1)c1cc([N+](=O)[O-])ccc1N1CCCCC1
Second: N#Cc1ccc(OCC(=O)Nc2cc(S(=O)(=O)N3CCCCC3)ccc2N2CCCCC2)cc1
The “hERG current change (%, negative = inhibition) at 10uM” value of the first is lower: -17% for the first, -13.3% for the second.

Compared with CCCCCn1c(N)c(-c2nc3ccccc3s2)c2c([N+](=O)[O-])nn(CC)c(=O)c21, CCOC(=O)CNS(=O)(=O)CCN1C(=O)c2ccccc2C1=O is lower in “hERG current change (%, negative = inhibition) at 10uM” value: 5.78% for the first, 1.65% for the second.

First: CCOc1ccccc1OCC(=O)Nc1cc(S(=O)(=O)N2CCCCC2)ccc1N1CCN(CC)CC1
Second: CCN1CCN(c2ccc(S(=O)(=O)N3CCCCC3)cc2NC(=O)COc2ccccc2)CC1
The “hERG current change (%, negative = inhibition) at 10uM” value of the first is lower: -71.5% for the first, -66.6% for the second.

Compared with CCN1CCN(c2ccc(S(=O)(=O)N3CCCCC3)cc2NC(=O)COc2ccc(F)cc2Cl)CC1, CCN1CCN(c2ccc(S(=O)(=O)N3CCCCC3)cc2NC(=O)COc2cc(C)ccc2Cl)CC1 is higher in “hERG current change (%, negative = inhibition) at 10uM” value: -65.1% for the first, -14.1% for the second.

Compared with CCN1CCN(c2ccc(S(=O)(=O)N3CCCCC3)cc2NC(=O)COc2ccc(Cl)c(C)c2)CC1, CCN1CCN(c2ccc(S(=O)(=O)N3CCCCC3)cc2NC(=O)COc2ccc(Cl)cc2)CC1 is higher in “hERG current change (%, negative = inhibition) at 10uM” value: -34.5% for the first, -15.2% for the second.

First: COc1ccccc1OCC(=O)Nc1cc(S(=O)(=O)N2CCCCC2)ccc1N1CCCCC1
Second: CCN1CCN(c2ccc(S(=O)(=O)N3CCCCC3)cc2NC(=O)Cc2c(Cl)cccc2Cl)CC1
The “hERG current change (%, negative = inhibition) at 10uM” value of the first is higher: 2.21% for the first, -38.6% for the second.

Compared with CSc1nnc([C@@H](N)Cc2c[nH]c3ccccc23)o1.Cl, COC(=O)C(C)n1cnc2c(nnn2-c2cccc(Cl)c2)c1=O (stereo not drawn) is lower in “hERG current change (%, negative = inhibition) at 10uM” value: 30.1% for the first, -13.4% for the second.

First: CN1CCNC(=O)C1CC(=O)NCCc1ccccc1F (stereo not drawn)
Second: CC1CCN(S(=O)(=O)c2cc(F)ccc2CN2C(=O)c3cccnc3C2=O)CC1
The “hERG current change (%, negative = inhibition) at 10uM” value of the first is higher: 13.4% for the first, -60.4% for the second.

Going from CCCCNC(=O)O[C@H]1C[C@@H]2CCN3C(=O)CCC[C@H]([C@H]1CC)[C@H]23 to CCOC(=O)C1CCN(S(=O)(=O)c2ccc(CN3C(=O)c4cccnc4C3=O)cc2)CC1, the “hERG current change (%, negative = inhibition) at 10uM” value falls from -8.19% to -9.61%.

First: CN1CCN(C(=O)c2ccccc2NC(=O)c2ccc(C(C)(C)C)cc2)CC1
Second: Cc1onc(C(=O)N2CCN(Cc3ccccc3)CC2)c1[N+](=O)[O-]
The “hERG current change (%, negative = inhibition) at 10uM” value of the first is higher: -9.21% for the first, -10.7% for the second.

Compared with NSc1nc(N)c2nc(-c3ccccc3)c(-c3ccccc3)nc2n1, Cc1ccc(CNS(=O)(=O)c2cc(F)ccc2CN2C(=O)c3cccnc3C2=O)o1 is lower in “hERG current change (%, negative = inhibition) at 10uM” value: 4.96% for the first, -9.97% for the second.

Compared with COc1cccc(CN(C)C(=O)c2ccc(NS(=O)(=O)c3ccc(F)cc3)cc2)c1OC, COc1ccc(CN(C)C(=O)c2ccc(NS(=O)(=O)c3ccc(F)cc3)cc2)c(OC)c1OC is lower in “hERG current change (%, negative = inhibition) at 10uM” value: -9.34% for the first, -55.6% for the second.

Compared with COc1cc(C2NC(=O)c3ccccc3O2)cc(OC)c1OC (stereo not drawn), COc1ccc(CN2C(=O)c3cccnc3C2=O)cc1S(=O)(=O)N1CCCC(C)C1 (stereo not drawn) is higher in “hERG current change (%, negative = inhibition) at 10uM” value: -9.55% for the first, -0.978% for the second.

Compared with CC1CCCN(S(=O)(=O)c2ccc(CN3C(=O)c4cccnc4C3=O)cc2)C1 (stereo not drawn), CC1(C)CC(=O)C(CC2=C(N)CC(C)(C)CC2=O)=C(N)C1 is higher in “hERG current change (%, negative = inhibition) at 10uM” value: -58% for the first, 4.6% for the second.

With COC(C[C@H]1O[C@@H]1C(=O)COCc1ccccc1)OC the “hERG current change (%, negative = inhibition) at 10uM” value was 4.27%.
